# Test results published in PubChem BioAssay (EPA / NIEHS).
# Records with an inconclusive call do not appear. Calls of active or inactive are those of the source. The calls were made as follows, unless noted: active = hit-call score of the fitted dose curve at least 0.9, where 1 is the maximum; inactive = score below 0.9.
# What was measured:
# [1] = CCTE_Shafer_MEA_dev_spike_duration_mean: CCTE's Neural Network Formation Assay for Mean Spike Duration, Shafer Lab (AID 2284051);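 also: mean network spike duration pooled as area under curve over DIV 5 to 12 recordings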;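 as to AC50: potency for a decrease in mean network spike duration versus DMSO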
# How it was run: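 Primary rat cortical neurons on 16-electrode MEA wells (PEI-coated, laminin in plating drop), exposed from plating through DIV 12 with compound renewed at DIV 5 and 9. Mean network-spike duration recorded DIV 5, 7, 9, 12; trapezoidal AUC across days, DMSO baseline.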
# [2] = CCTE_Shafer_MEA_dev_network_spike_duration_std: CCTE's Neural Network Formation Assay for Standard Deviation of Network Spike Duration, Shafer Lab (AID 2284052);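 also: area under curve of spike duration SD across recording days 5 to 12; hits are decreases in network spike duration SD versus DMSO vehicle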
# How it was run: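 Primary rat cortical neurons on PEI-coated 16-electrode MEA wells, exposed from plating day 0 through day 12 with compound renewed at DIV 5 and 9. Network spike duration SD recorded on days 5, 7, 9, 12, collapsed as trapezoidal AUC; loss-of-signal fit versus DMSO.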
# [3] = CCTE_Shafer_MEA_dev_per_network_spike_spike_percent: CCTE's Neural Network Formation Assay for Percent of Spikes in a Network Spike, Shafer Lab (AID 2284054)
# How it was run: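 Primary rat cortical neurons on 16-electrode MEA wells (PEI-coated, laminin at plating), exposed from day 0 with renewal at DIV 5 and 9; spikes within 0.05 s of network-spike peaks over total spikes, AUC across days 5, 7, 9, 12.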
# [4] = CCTE_Shafer_MEA_dev_LDH: CCTE's Lactate Dehydrogenase Assay for Cytotoxicity in the Neural Network Formation Assay, Shafer Lab (AID 2284068; active = hit-call score of the fitted dose curve at least 0.9, where 1 is the maximum;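 also: exposure for twelve days from plating with re-dosing on DIV 5 and 9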)
# How it was run: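 Primary rat cortical neurons were plated on PEI/laminin MEA plates and exposed from day 0 for twelve days, with compound renewed at DIV 5 and 9. Cytotoxicity was determined by spectrophotometric LDH assay relative to DMSO.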
# [5] = CCTE_Shafer_MEA_dev_mutual_information_norm: CCTE's Neural Network Formation Assay for Mutual Information Normalization, Shafer Lab (AID 2284091);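 as to AC50: mutual information between electrodes summarised as area under curve across four recording days; potency is for a decrease in mutual information relative to DMSO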
# How it was run: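 Rat cortical cultures, 48-well MEA, continuous exposure DIV 0–12 with full media/compound change DIV 5 and 9. Readout: inter-electrode mutual information, AxIS adaptive spike detection; AUC across DIV 5/7/9/12 recordings; DMSO baseline, negative fitting direction.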
# [6] = CCTE_Shafer_MEA_dev_correlation_coefficient_mean: CCTE's Neural Network Formation Assay for Mean Correlation Coefficient, Shafer Lab (AID 2284093);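 as to AC50: well mean pairwise spike train correlation integrated as AUC over recording days 5 to 12; potency fitted for loss of correlation relative to DMSO vehicle wells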
# How it was run: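 Spontaneous activity recorded on days 5, 7, 9 and 12 post-plating; pairwise spike correlations are averaged across active electrodes and collapsed to an area-under-curve. Rat cortical cultures are dosed from plating through 12 days, with compound renewed at media changes.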
# [7] = CCTE_Shafer_MEA_dev_AB: CCTE's Alamar Blue Assay for Cytotoxicity in the Neural Network Formation Assay, Shafer Lab (AID 2284083; active = hit-call score of the fitted dose curve at least 0.9, where 1 is the maximum;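 also: twelve days of exposure from plating with re-dosing on DIV 5 and 9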)
# How it was run: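 Primary rat cortical neurons on PEI-coated 48-well MEA plates, 1.5 x 10^5 cells/well in laminin drop; compound exposure from day 0 of plating for twelve days, renewed at medium changes on DIV 5 and 9. Viability read as resazurin reduction by fluorescence, relative to DMSO.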
# [8] = CCTE_Shafer_MEA_acute_AB: CCTE's Alamar Blue Assay for Cytotoxicity in the Neural Acute Assay, Shafer Lab (AID 2284069; active = hit-call score of the fitted dose curve at least 0.9, where 1 is the maximum;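 also: active compounds lower the viability signal compared with DMSO wells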)
# How it was run: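 Primary rat cortical neurons on MEA plates, exposed acutely after baseline recording on day 13 or 15 post-plating. Viability by CellTiter Blue resazurin reduction (1:6 reagent dilution), fluorescence 544/590 nm; loss of signal versus DMSO.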
# [9] = CCTE_Shafer_MEA_acute_LDH: CCTE's Lactate Dehydrogenase Assay for Cytotoxicity in the Neural Acute Assay, Shafer Lab (AID 2284086; active = hit-call score of the fitted dose curve at least 0.9, where 1 is the maximum;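 also: active means LDH release rises above DMSO vehicle level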)
# How it was run: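 Released lactate dehydrogenase, read at 490 nm, indicated cytotoxicity after acute 40-min compound treatment of rat cortical neuron networks grown on 48-well MEA plates.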
# DIO2 (gene 1734) = assay: CCTE_GLTED_hDIO2: CCTE's human Deiodinase 2 (DIO2) Inhibition Assay, Great Lakes Toxicology and Ecology Division (GLTED) Lab (AID 2284050; active = hit-call score of the fitted dose curve at least 0.9, where 1 is the maximum)
# How it was run: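 In this cell-free test, chemicals are exposed to human deiodinase type 2 for 3 hours. Released iodide is determined spectrophotometrically via the Sandell-Kolthoff method, and signal loss relative to DMSO is fitted.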
# DIO3 (gene 1735) = assay: CCTE_GLTED_hDIO3: CCTE's human Deiodinase 3 (DIO3) Inhibition Assay, Great Lakes Toxicology and Ecology Division (GLTED) Lab (AID 2284055; active = hit-call score of the fitted dose curve at least 0.9, where 1 is the maximum;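 also: potency is for inhibition seen as loss of released iodide signal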)
# How it was run: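 Enzyme activity is tracked as iodide release from substrate by recombinant human DIO3 over 3 h with chemical present. A second Sandell-Kolthoff step converts iodide to an absorbance signal, fitted relative to DMSO.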
# [10] = UKN5_HCS_SBAD2_cell_viability: Viability Assessment in the University of Konstanz (UKN) Leist Lab Neurite Outgrowth Assay in human iPSC-derived immature Dorsal Root Ganglia Neurons (UKN5) (AID 2284056)
# How it was run: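 iPSC-derived immature peripheral neurons (SBAD2) seeded on Matrigel with CHIR99021, SU5402 and DAPT, dosed 1 h later for 24 h. Viability from Hoechst H-33342 and calcein-AM live staining, high-content imaging; bidirectional fit versus DMSO.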
# [11] = UKN5_HCS_SBAD2_neurite_outgrowth: University of Konstanz (UKN) Leist Lab Neurite Outgrowth Assay in human iPSC-derived immature Dorsal Root Ganglia Neurons (UKN5) (AID 2284070); details: actives raise or lower the signal
# How it was run: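 SBAD2 neurons, 24 h compound treatment, calcein-AM neurite area via HCS imaging; DMSO baseline, gain or loss of signal.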
# [12] = UKN2_HCS_IMR90_neural_migration: University of Konstanz (UKN) Leist Lab Neural Crest Cell Migration Assay in human induced IMR90 Pluripotent Stem Cells (UKN2) (AID 2284204); details: actives raise or lower the signal
# How it was run: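 iPSC-derived IMR90 neural crest cells on PLO/laminin/fibronectin were seeded around silicone stoppers; after stopper removal, migration in N2-S medium with EGF and FGF ran 24 h before 24 h chemical exposure. Calcein-AM/Hoechst high-content imaging; bidirectional fit versus DMSO.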
# [13] = UKN4_HCS_LUHMES_neurite_outgrowth: University of Konstanz (UKN) Leist Lab Neurite Outgrowth Assay in human LUHMES cells (UKN4) (AID 2284206); details: actives raise or lower the signal
# How it was run: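 2-day-differentiated LUHMES, 24 h cpd exposure, live calcein-AM + H-33342 stain, HCS fluorescence imaging of neurite area; DMSO = baseline, bidirectional fit.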
# [14] = IUF_NPC1b_proliferation_BrdU_72hr: Leibniz Research Institute for Environmental Medicine (IUF) 72-hour Neural Progenitor Cell Bromodeoxyuridine (BrdU) Proliferation Assay (NPC1b) (AID 2284207)
# How it was run: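 hNPC spheres (primary, GW 16-19 fetal cortex), single sphere/well, EGF+FGF medium; 72 h compound, no renewal; BrdU pulse last 16 h; luminescent ELISA; activity vs DMSO baseline; growth-factor withdrawal as positive control.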
# [15] = IUF_NPC1a_proliferation_area_72hr: Leibniz Research Institute for Environmental Medicine (IUF) 72-hour Neural Progenitor Cell Proliferation Area Assay (NPC1a) (AID 2284208)
# How it was run: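 Proliferation is scored as sphere area gain in primary human fetal neural progenitors treated for 72 h in EGF/FGF-containing medium. Viability, LDH and BrdU readouts come from the same wells.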
# [16] = IUF_NPC1_viability_72hr: Viability Assessment at 72 hours in the Leibniz Research Institute for Environmental Medicine (IUF) Neural Progenitor Cell Proliferation Assay (NPC1) (AID 2284209)
# How it was run: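 Each well receives one 0.3 mm progenitor sphere from fetal brain cortex; test chemical is added at plating and left three days. Viability comes from alamar blue fluorescence, multiplexed with LDH and BrdU readouts in the same well.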
# [17] = CCTE_Mundy_HCI_Cortical_Synap_Neur_Matur_NeuriteSpotCountPerNeuriteLength: CCTE's Synaptogenesis and Neurite Maturation Assay in rat cortical cells for Neurite Spot Count per Neurite Length, Mundy Lab (AID 2284210)
# How it was run: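 Rat primary cortical cultures, glia arrested with AraC at DIV 5, were dosed with media change at DIV 7 and fixed at DIV 12. Synaptophysin puncta per MAP2-labelled neurite length were quantified by high-content imaging versus DMSO.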
# [18] = CCTE_Mundy_HCI_Cortical_Synap_Neur_Matur_BPCount: CCTE's Synaptogenesis and Neurite Maturation Assay in rat cortical cells for Branch Point Count, Mundy Lab (AID 2284211)
# How it was run: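 Branch point number is quantified by automated imaging of fluorescently labelled neurites and synapses in rat primary cortical neurons exposed from DIV 7 to DIV 12. Activity is analysed relative to DMSO negative control.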
compound,measurement,setting,value
C=CC(F)(C(F)(F)F)C(F)(F)C(F)(F)F (configuration not stated),outcome,[1],inactive
same,outcome,[2],inactive
same,outcome,[3],inactive
same,outcome,[4],inactive
same,outcome,[5],inactive
same,outcome,[6],inactive
O=S(=O)(F)C(F)(F)C(F)(F)C(F)(F)C(F)(F)F,outcome,[1],inactive
same,outcome,[2],inactive
same,outcome,[3],inactive
same,outcome,[7],inactive
same,outcome,[5],inactive
same,outcome,[6],inactive
Oc1ccc(Cc2ccc(O)cc2)cc1,outcome,[8],inactive
CCCCOC(=O)COC(=O)c1ccccc1C(=O)OCCCC,outcome,[8],inactive
same,outcome,[9],inactive
FC(F)OCC(F)(F)C(F)(F)F,outcome,[1],inactive
same,outcome,[2],inactive
same,outcome,[3],inactive
same,outcome,[5],inactive
same,outcome,[6],inactive
CC(C)(C)c1ccccc1O,outcome,[8],inactive
same,outcome,[9],inactive
O=[N+]([O-])c1ccc(Cl)c([N+](=O)[O-])c1,AC50,DIO2 (gene 1734),30.3 µM (active)
same,AC50,DIO3 (gene 1735),7.41 µM (active)
Clc1cccc(Cl)c1Cl,outcome,[9],inactive
O=C(Cc1ccccc1)OCCc1ccccc1,outcome,[9],inactive
CNC(=O)CSP(=O)(OC)OC,outcome,[1],inactive
same,outcome,[2],inactive
same,outcome,[3],inactive
same,AC50,[10],20.9 µM (active)
same,outcome,[4],inactive
same,outcome,[11],inactive
same,outcome,[5],inactive
same,outcome,[6],inactive
same,outcome,[12],inactive
same,outcome,[13],inactive
same,outcome,[14],inactive
same,outcome,[15],inactive
same,outcome,[16],inactive
same,outcome,[17],inactive
same,outcome,[18],inactive
O=S1OC[C@@H]2[C@H](CO1)[C@]1(Cl)C(Cl)=C(Cl)[C@@]2(Cl)C1(Cl)Cl (some centres not stated),outcome,[10],inactive
same,outcome,[11],inactive
same,AC50,[12],14.6 µM (active)
same,AC50,[13],18.6 µM (active)
same,outcome,[14],inactive
same,outcome,[15],inactive
same,AC50,[16],2.59 µM (active)
Cc1ccccc1OP(=O)(Oc1ccccc1C)Oc1ccccc1C,AC50,[1],21.4 µM (active)
same,outcome,[2],inactive
same,AC50,[3],19.4 µM (active)
same,AC50,[4],20.2 µM (active)
same,AC50,[7],21.1 µM (active)
same,outcome,[9],inactive
same,AC50,[5],11.5 µM (active)
same,AC50,[6],15 µM (active)
same,AC50,[12],4.73 µM (active)
same,outcome,[14],inactive
same,outcome,[15],inactive
same,outcome,[16],inactive
same,outcome,[17],inactive
same,AC50,[18],26.4 µM (active)
CN(C)C(=S)S,outcome,[8],inactive
Oc1cc(Cl)c(Cl)cc1Cl,outcome,[8],inactive
same,outcome,[9],inactive
O=C1c2ccccc2C(=O)C1C(=O)C(c1ccccc1)c1ccc(Cl)cc1 (configuration not stated),AC50,DIO2 (gene 1734),91.9 µM (active)
same,AC50,DIO3 (gene 1735),68.5 µM (active)
CC(=Cc1ccccc1)[N+](=O)[O-],AC50,DIO2 (gene 1734),41.8 µM (active)
same,AC50,DIO3 (gene 1735),64.6 µM (active)
CC(F)(F)CC(F)(F)F,outcome,[1],inactive
same,outcome,[2],inactive
same,outcome,[3],inactive
same,outcome,[7],inactive
same,outcome,[5],inactive
same,outcome,[6],inactive
CC(=O)C(F)(F)C(F)(F)F,outcome,[1],inactive
same,outcome,[2],inactive
same,outcome,[3],inactive
same,outcome,[5],inactive
same,outcome,[6],inactive
N#CCC#N,AC50,DIO2 (gene 1734),48.8 µM (active)
same,AC50,DIO3 (gene 1735),58 µM (active)
C=CCOC(F)(C(F)(F)F)C(F)(F)F,outcome,[1],inactive
same,outcome,[2],inactive
same,outcome,[3],inactive
same,outcome,[5],inactive
same,outcome,[6],inactive
